# Bioassay records: PubChem, National Center for Advancing Translational Sciences (NCATS)
# In the library only some 7.7% were active in any assay of this set; here they are far more common.
# TbPYK inhibitor – qHTS of Trypanosoma Brucei Inhibitors; 410,000 tested, 0.12% active; AID 624173, 2012; Potency, µM (series often up to 76.8 µM), for inactives: at the top dose activity, negative = inhibition, most hits filed as inhibitors; pyruvate kinase (Trypanosoma brucei), Q57TT1; TbPYK enzyme, Kinase-Glo Plus ATP luminescence, 45 min; further: potency means the concentration at half of the fitted maximal effect; nearly all actives have a fitted effect of over 50% in size
#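 Assay buffer: 50 mM TEA pH 7.2, 100 mM KCl, 10 mM MgCl2, 0.05% BSA, 0.01% Tween-20. Pyruvate kinase from T. brucei plus substrate met compound, then ADP (130 uM final). Luminescence was read post 45 min RT.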
# RE007 growth inh – qHTS Assay for Inhibitors of the HIV-1 protein Vpr; Potency, µM (series often up to 92.2 µM), inactives show at the highest dose activity change, negative = less growth, usual class: inhibitors; 360,000 tested, 0.21% active; S. pombe RE007 Vpr strain, BacTiter-Glo ATP luminescence, 24 h; active means well fitted falling curve with a large enough effect; inconclusive means small, poorly fitted or top-dose-only effect; inactive means no such curve, though single readings can be large or run the other way; further: potency means the concentration at half of the fitted maximal effect; nearly all actives have a fitted effect of over 50% in size
#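 Fission yeast RE007 carrying one integrated HIV-1 vpr copy, seeded at OD 0.01 in PMG+AL medium with 23 nL pinned compound. Grown 24 h at 30 degrees; viability read by BacTiter-Glo luminescence after 5 min.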
# Sm TGR block – qHTS Assay for the Inhibitors of Schistosoma Mansoni Peroxiredoxins | Potency, µM (top dose mostly 114 µM), without a hit: at the highest dose activity change, negative = inhibition, usual class: inhibitors | 360,000 tested, 3% active | purified TGR, DTNB reduction, TNB absorbance 405 nm | Schistosoma mansoni thioredoxin glutathione reductase (TGR), Q962Y6 | AID 485364, 2010; further: potency means the concentration at half of the fitted maximal effect; nearly all actives have a fitted effect of over 60% in size
#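 First, TGR (20 nM dispensed) and NADPH were mixed with compound. Second, a 15 min room-temperature incubation followed. Third, further NADPH and then DTNB were added to start the reaction. Finally, TNB absorbance was monitored kinetically.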
# FMDV antiviral – High Throughput Screening for Foot and Mouth Disease Virus Antivirals; FMDV antiviral cell-based qHTS; Potency, µM (highest dose often 57.9 µM), inactives show at the top dose activity change, negative = inhibition, usual class: inhibitors; AID 1159524, 2015; 410,000 tested, 1.2% active; calls by dose curve; tested in HEK293T cells; further: read-out not given here; potency means the concentration at half of the fitted maximal effect; nearly all actives have a fitted effect of over 45% in size
# HCMV antiviral – qHTS Assay for inhibitors of the human cytomegalovirus (HCMV) | AID 1259415, 2018 | 410,000 tested, 4.5% active | HFF cells, HCMV-luciferase reporter, 72 h; active compounds read low | activity change, negative = inhibition, % at 57.5 µM; in the data active means activity change below about -60%; inconclusive means no clear call, values can overlap the other calls; inactive means above about -39%
#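 HFF cells seeded 16 h at 37C, treated with compounds, infected with luciferase-reporter HCMV at MOI 1 PFU/cell; luciferase read at 72 h post infection, normalized to buffer-only and Salinomycin controls.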
# Giardia FBPA inh – qHTS Assay for Inhibitors of Fructose-1,6-bisphosphate Aldolase from Giardia Lamblia | A8B2U2 | purified Giardia FBPA | Potency, µM (highest dose often 59.6 µM), for the others: at the top dose activity, negative = inhibition, actives largely listed as inhibitors | 290,000 tested, 0.71% active | AID 2451, 2010; further: potency means the concentration at half of the fitted maximal effect; nearly all actives have a fitted effect of over 55% in size
# Target sequence (A8B2U2 whole entry, looked up): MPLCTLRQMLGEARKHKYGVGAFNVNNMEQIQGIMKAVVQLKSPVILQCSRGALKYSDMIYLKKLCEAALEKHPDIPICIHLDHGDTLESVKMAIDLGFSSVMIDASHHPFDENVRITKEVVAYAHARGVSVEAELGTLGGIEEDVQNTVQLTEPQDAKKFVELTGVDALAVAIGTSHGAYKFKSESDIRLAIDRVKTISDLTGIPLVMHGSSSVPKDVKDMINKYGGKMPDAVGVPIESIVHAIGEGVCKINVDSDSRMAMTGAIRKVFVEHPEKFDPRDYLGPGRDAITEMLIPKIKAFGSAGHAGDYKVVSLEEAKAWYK
#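 40 nM FBPA preincubated 10 min at RT with compound (up to 57.5 uM final), then substrate plus GAPDH/TPI/NAD/arsenate coupling and diaphorase/resazurin added. Fluorescence read after 20 min at RT, 525/598 nm.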
# An asterisk follows results filed as active; u = inconclusive; x = not tested or not shown; + = active, no number; ! = a repeat was not active; [ ] = remark or other dose. Unless noted, the call rests on the fitted dose curve; in most records, active means well fitted curve in the direction sought with a large enough effect; inconclusive means small, poorly fitted or top-dose-only effect, or another doubt; inactive means no such curve, though single readings can be large; an effect the other way counts as inactive or inconclusive. On the % scale 0 is the no-effect control and ±100 the full control effect.
SMILES,TbPYK inhibitor,RE007 growth inh,Sm TGR block,FMDV antiviral,HCMV antiviral,Giardia FBPA inh
CC1CN(C(=O)c2scc3c2OCCO3)CC(C)O1 (stereo unspecified),-5.8%,7.2%,-34.5%,-9.6%,41.2,-0.9%
CCSc1nnc(NC(=O)C(C(F)(F)F)C(F)(F)F)s1,2.3%,1.0%,39.8µM*,-13.0%,-1.6,1.1%
CC(=O)NC(c1cccs1)c1cc(F)c2cccnc2c1O (stereo unspecified),-7.2%,x,50.1µM*!,-22.1%,-100.2*,x
Cc1cc(C)c(C(=O)/C=C/c2cccc3ccccc23)c(=O)[nH]1,-3.4%,11.8%,-13.9%,u,-103.5*,-3.4%
c1ccc2c(-c3cnn4cc(-c5ccc(N6CCNCC6)cc5)cnc34)ccnc2c1,0.0%,x,x,x,x,x
COc1ccccc1-c1ccnc(-n2ncc(C(=O)N3CCN(C4CCCC4)CC3)c2-c2ccco2)n1,x,x,x,0.0%,x,x
O=C(CSc1nc2ccc(Cl)cc2[nH]1)NCc1ccco1,0.8%,-3.5%,14.1µM*,-27.7%,-3.6,-24.1%
CCc1cc(C(=O)N2CCOc3ccc(CN4CCN(Cc5ccccn5)CC4)cc3C2)no1,x,x,x,-13.7%,x,x
O=C(NCCc1cccc(Cl)c1)c1ccc(OC2CCN(Cc3ccccn3)CC2)cc1,0.1%,-2.8%,-27.3%,28.2µM*,-71.0*,13.7%
Cc1cnc(SCC2CCCO2)nc1C1CCCN(C(=O)c2ccc(S(N)(=O)=O)cc2)C1 (stereo unspecified),x,x,x,5.4%,x,x
COc1ccc(CNC(=O)C2CCCN(S(=O)(=O)N3CCC(C)CC3)C2)c(OC)c1 (stereo unspecified),3.0%,-9.2%,6.0%,7.2%,+,-1.2%
COc1ccc2[nH]c3c(NCCC4=CCCCC4)ncnc3c2c1,3.5%,-13.7%,-6.0%,-61.1%,-88.9*,2.2%
CCN1CCN(C(c2ccccc2)c2c(O)cc(C)n(CCOC)c2=O)CC1 (stereo unspecified),3.3%,x,3.98µM*,-17.7%,1.3,x
Clc1ccc(-c2n[nH]c3c2CCCC3)cc1,-4.5%,-26.6%,7.9%,41.9%,-72.2*,-7.2%
CCOCCCNC(=O)C1CCN(c2cc(C)nc3c(-c4ccc(Cl)cc4)c(C)nn23)CC1,-5.8%,x,-0.4%,-24.4%,-4.9,x
NC(=O)c1cn(C2OC(CO)C(O)C2O)c2ncnc(N)c12 (stereo unspecified),3.1%,0.4%,-0.5%,u,-97.1*,0.7%
Fc1cccc(C[n+]2csc3ccccc32)c1,u,22.0%,-31.9%,-9.8%,-6.6,-24.5%
O=C(O)c1ccc(N/N=C/c2ccc(OC(=O)c3ccccc3Cl)cc2)cc1,-9.9%,14.9%,-1.2%,12.6µM*,-67.6*,8.9%
CC(=O)N1CCCc2cc(S(=O)(=O)N3CCC(C(=O)N(Cc4ccccc4)C(C)C)CC3)ccc21,-3.8%,x,-0.2%,u,-18.4,x
CSCC[C@H](NC(=O)[C@H](CC(C)C)NC(=O)CNC(=O)[C@@H]1CCCN1C(=O)[C@H](Cc1ccccc1)NC(=O)[C@H](Cc1ccccc1)NC(=O)[C@H](CC(=O)O)NC(=O)[C@H](Cc1cnc[nH]1)NC(=O)[C@H](CCSC)NC(=O)[C@@H](N)CC(=O)O)C(N)=O,x,x,x,x,x,-0.3%
CCCNC(=O)N1CCN(c2nc(C(C)C)c3c(c2C#N)CC(C)(C)OC3)CC1,-1.1%,9.5%,5.0%,u,-65.6*,0.4%
COCCn1c(SCC(=O)Nc2cccc(F)c2)nc2c(c1=O)SCC2,8.9%,-7.5%,-1.1%,-0.8%,-6.2,x
CCC(C)(C)c1ccc(Oc2ccc(N)cc2)cc1,-15.1%,44.6%,3.3%,1.12µM*,-91.4*,-1.2%
C/C(CC(=O)N1CCCC1)=N\NC(=O)c1cc2ccccc2cc1O,-0.2%,-0.6%,u,0.0%,u,12.6µM*
CC(C)Oc1ccc(C(=O)NCC2Cc3cc(Cl)cc(-c4ncccn4)c3O2)cc1 (stereo unspecified),x,x,x,-1.5%,x,x
SMILES,TbPYK inhibitor,RE007 growth inh,Sm TGR block,FMDV antiviral,HCMV antiviral,Giardia FBPA inh
Cn1cc(C(=O)Cc2ccccc2)c2ccccc21,-17.2%,-23.0%,-0.2%,12.7%,-67.1*,-9.0%
COc1ccc(OC)c(C2C3=C(COC3=O)Nc3cc4c(cc32)OCO4)c1 (stereo unspecified),1.4%,-2.3%,-21.8%,-22.3%,-84.2*,2.8%
N/C(=N/OC(=O)c1ccccc1Cl)c1nonc1N,u,28.2µM*,12.5%,u,-11.7,-5.9%
CC1CCCCN1S(=O)(=O)c1cc2c3c(c1)CC(=O)N3CCC2 (stereo unspecified),-9.5%,x,7.7%,-9.1%,-15.8,x
Cc1ccc(CNC(=O)CCc2cn(Cc3ccc(C)cc3)c3ccccc23)cc1,-2.2%,x,1.1%,-12.0%,5.7,x
Cc1ccc2cc(C)c(NCCO)nc2c1,1.6%,-0.8%,-0.1%,-8.0%,-60.3*,0.9%
C=Cc1ccc(Cn2c(C(=O)O)c(CNCCc3ccccc3)c3ccc(C)cc32)cc1,2.8%,x,-9.9%,-17.9%,-89.8*,x
Cc1ccc(NC(=O)N2CCN(c3cc(-c4noc(C)n4)ccc3C)CC2)c(C)c1,-14.3%,x,10.3%,-1.8%,8.4,x
CCOC(=O)[C@H]1[C@H]2COc3ccc(Br)cc3[C@@H]2N2C(=O)CN(Cc3ccco3)C(=O)[C@@]12C,-14.8%,-2.7%,31.6µM*,-17.1%,29.8,x
COc1ccc(NC(=O)C(C2CC2)n2c(=O)c(-c3ccccc3)nc3ccccc32)cc1 (stereo unspecified),x,-13.1%,x,-10.9%,-34.0,x
Cc1ccccc1-c1nn2c(=O)cc(CN3CCN(S(=O)(=O)c4ccc(Cl)cc4)CC3)nc2s1,2.2%,x,1.0%,0.0%,26.2,x
CCCCCCC(=O)N(O)C1CC(=O)N(c2ccc(C)cc2)C1=O (stereo unspecified),x,0.0%[3.69 µM],0.562µM*,21.9%,323.8,-7.5%
CC1=CC2OC3CC4OC(=O)C=CC=CC(=O)OCCC(C)C(O)C(=O)OCC2(CC1)C4(C)C31CO1 (stereo unspecified),-0.5%,u,x,-22.3%,-97.8*,x
Cc1ccccc1NC(=O)/C=C/c1ccc([N+](=O)[O-])s1,-12.7%,-15.3%,u,10µM*,x,0.3%
C=CC[C@@H](CC(=O)N[C@H](CO)Cc1ccccc1)C(=O)N[C@H](C)COC(=O)[C@@H](CC=C)CC(=O)OC(C)(C)C,1.3%,-13.9%,x,0.0%,-31.1,x
